Experimental data from PubChem BioAssay (NCATS).
Results filed as inconclusive are left out. Activity calls are given as the source filed them. Unless noted, calls come from the whole dose curve; as a rule, active = well fitted curve in the direction sought with a large enough effect; inconclusive = small, poorly fitted or top-dose-only effect, or another doubt; inactive = no such curve, though single readings can be large; an effect the other way counts as inactive or inconclusive.

Tests used:
[1] = biological target: Lysosomal acid glucosylceramidase (Homo sapiens) (UniProt P04062); assay: Glucocerebrosidase-p2 (AID 348; in the data active = potency below about 10 µM; note: potency is the fitted concentration of half-maximal effect); settings: purified GBA, blue fluorogenic substrate, 40 min
Lysosomal acid glucosylceramidase (Homo sapiens), sequence (P04062 whole entry, looked up): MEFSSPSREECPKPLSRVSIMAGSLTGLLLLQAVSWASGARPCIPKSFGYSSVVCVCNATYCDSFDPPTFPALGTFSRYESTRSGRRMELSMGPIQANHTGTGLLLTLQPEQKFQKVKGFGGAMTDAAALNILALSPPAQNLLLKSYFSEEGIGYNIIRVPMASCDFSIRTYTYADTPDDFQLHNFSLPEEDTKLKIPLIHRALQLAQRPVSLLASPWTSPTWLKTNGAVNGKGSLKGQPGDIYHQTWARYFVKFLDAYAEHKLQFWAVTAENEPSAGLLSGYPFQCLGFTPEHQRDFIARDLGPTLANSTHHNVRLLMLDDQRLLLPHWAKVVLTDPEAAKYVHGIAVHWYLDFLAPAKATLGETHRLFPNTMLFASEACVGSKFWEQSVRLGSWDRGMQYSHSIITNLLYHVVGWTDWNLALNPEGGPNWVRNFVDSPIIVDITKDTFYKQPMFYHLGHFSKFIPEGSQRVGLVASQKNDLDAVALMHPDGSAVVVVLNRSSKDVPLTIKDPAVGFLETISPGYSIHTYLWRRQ
Procedure, shortened: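 Normal human glucocerebrosidase (0.2 nM) with blue fluorogenic substrate (80 uM final) in citrate/phosphate pH 5.9 with 10mM sodium taurocholate, 0.01% tween-20; 40 min RT, NaOH/glycine stop; fluorescence Ex 365/Em 440; AC50 from a titration from 0.6 nM upwards.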

[2] = AP1 Signaling Pathway (AID 357; active = well fitted curve in either direction with a large enough effect, not every such curve was filed as active;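 note: ME-180 reporter cells stimulated with EGF at its EC50 level; % is set by controls: 0 for no effect and ±100 for the full control effect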); settings: ME-180 AP-1-bla reporter, EGF-induced, beta-lactamase ratio, 5 h; at 7.69 µM (top of the series) unless noted
Procedure, shortened: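 AP-1-bla ME-180 cells, Opti-MEM + 0.5% dialyzed FBS, plated overnight 37 °C. Cpd titration + EC50 EGF, 5 h 37 °C. CCF4 2.5 h RT; ex 405, em 460/530 ratio → %activity, AC50.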

[3] = NFAT Signaling Pathway (AID 444; active = well fitted curve in either direction with a large enough effect, not every such curve was filed as active;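 note: carbachol stimulus at about its EC50 of 1 µM final; % is set by controls: 0 for no effect and ±100 for the full control effect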); settings: Jurkat NFAT-bla M1, carbachol, beta-lactamase ratio, 5 h; at 7.69 µM (top of the series) unless noted
Procedure, shortened: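 Read-out: CCF4 FRET ratio (460 nm/530 nm) after 1 h RT dye loading, used for %activity and AC50 from titration series. Cells: Jurkat NFAT-β-lactamase/M1 line, treated with compound plus 1 uM carbachol for 5 h, 37 °C.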

[4] = Stat Signaling Pathway (AID 446; active = well fitted curve in either direction with a large enough effect, not every such curve was filed as active;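 note: ME-180 cervical cancer cells given 40 pM IL-6 alongside compound; SIE-controlled beta-lactamase reporter measured as 460/530 nm FRET emission ratio; % is set by controls: 0 for no effect and ±100 for the full control effect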); settings: ME-180 (cervical carcinoma) SIE beta-lactamase reporter, IL-6 stimulated, 5 h; at 7.69 µM (top of the series) unless noted
Procedure, shortened: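 FRET read-out (405 nm excitation, 460/530 nm emission) of a beta-lactamase reporter under a STAT-inducible element in ME-180 cervical carcinoma cells. Cells with compound receive 40 pM IL-6 for 5 h. Values are normalised to AC90 stimulation and AC90 JAK-inhibitor controls.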

[5] = biological target: Glucocorticoid receptor (Homo sapiens) (UniProt P04150); assay: GR-GFP Redistribution (AID 450;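 active = compounds whose dose series gives a full or clear partial fitted curve of increased nuclear translocation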; note: potency is the fitted concentration of half-maximal effect); settings: U2OS GR-GFP nuclear translocation, laser cytometry, 2 h
Glucocorticoid receptor (Homo sapiens), sequence (P04150 whole entry, looked up, the tested form may be a part): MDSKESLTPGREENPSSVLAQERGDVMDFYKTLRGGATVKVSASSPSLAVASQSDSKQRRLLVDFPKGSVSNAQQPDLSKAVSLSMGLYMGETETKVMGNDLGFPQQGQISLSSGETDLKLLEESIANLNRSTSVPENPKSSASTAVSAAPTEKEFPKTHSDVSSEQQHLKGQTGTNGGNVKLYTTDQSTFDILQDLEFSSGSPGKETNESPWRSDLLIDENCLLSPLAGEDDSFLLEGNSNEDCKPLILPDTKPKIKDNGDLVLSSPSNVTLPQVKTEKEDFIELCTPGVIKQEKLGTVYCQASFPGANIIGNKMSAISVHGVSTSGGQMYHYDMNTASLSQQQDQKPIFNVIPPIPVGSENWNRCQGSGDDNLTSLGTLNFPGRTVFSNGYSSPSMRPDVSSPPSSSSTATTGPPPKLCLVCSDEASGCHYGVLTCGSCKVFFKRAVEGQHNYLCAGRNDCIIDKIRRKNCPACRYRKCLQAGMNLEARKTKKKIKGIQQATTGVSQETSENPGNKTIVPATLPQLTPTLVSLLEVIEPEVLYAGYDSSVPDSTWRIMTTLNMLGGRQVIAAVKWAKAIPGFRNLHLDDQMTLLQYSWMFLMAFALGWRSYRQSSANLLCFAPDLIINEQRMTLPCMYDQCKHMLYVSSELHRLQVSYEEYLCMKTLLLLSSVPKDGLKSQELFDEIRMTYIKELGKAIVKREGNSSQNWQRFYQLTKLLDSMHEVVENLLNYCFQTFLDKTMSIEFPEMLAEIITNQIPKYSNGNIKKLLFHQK

[6] = biological target: Glucocorticoid receptor (Homo sapiens) (UniProt P04150); assay: GR-EFC Redistribution (AID 451; calls by dose curve; note: potency is the fitted concentration of half-maximal effect); settings: CHO-K1 GR-EFC translocation, beta-gal luminescence, 2 h
Procedure, shortened: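 Translocation of GR-ED fusion to nuclear EA restores b-gal, read by luminescence after 1 h room-temperature detection. Engineered CHO-K1 biosensor cells, 1,000/well, exposed 2 h at 37 C to titrations up to 46 uM final.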

[7] = biological target: Mitogen-activated protein kinase 10 (Mus musculus) (UniProt Q61831); assay: JNK3 AlphaScreen Assay (AID 530; active = well fitted curve in either direction with a large enough effect, not every such curve was filed as active;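 note: kinase came from lysate of stimulated human HepG2 cells; signal reports phosphorylation of biotinylated GST-cJun 1-79 at Ser73 with 10 µM ATP; % is set by controls: 0 for no effect and ±100 for the full control effect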)
Procedure, shortened: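 qHTS titrations with 15 min compound pre-incubation before adding ATP (10 uM final). Read-out: AlphaScreen of Ser73-phosphorylated biotin-GST-cJun using HepG2 lysate JNK3 activated by IL-1β and TNFα.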

[8] = biological target: 3',5'-cyclic-AMP phosphodiesterase 4B (Homo sapiens) (UniProt Q07343); assay: qHTS Assay for Inhibitors of PDE-IV (AID 607; active = well fitted activation curve with a large enough effect in the main read-out, with a control signal flat, not every such curve was filed as active; note: % of control where 0% means no effect)
3',5'-cyclic-AMP phosphodiesterase 4B (Homo sapiens), sequence (Q07343 whole entry, looked up): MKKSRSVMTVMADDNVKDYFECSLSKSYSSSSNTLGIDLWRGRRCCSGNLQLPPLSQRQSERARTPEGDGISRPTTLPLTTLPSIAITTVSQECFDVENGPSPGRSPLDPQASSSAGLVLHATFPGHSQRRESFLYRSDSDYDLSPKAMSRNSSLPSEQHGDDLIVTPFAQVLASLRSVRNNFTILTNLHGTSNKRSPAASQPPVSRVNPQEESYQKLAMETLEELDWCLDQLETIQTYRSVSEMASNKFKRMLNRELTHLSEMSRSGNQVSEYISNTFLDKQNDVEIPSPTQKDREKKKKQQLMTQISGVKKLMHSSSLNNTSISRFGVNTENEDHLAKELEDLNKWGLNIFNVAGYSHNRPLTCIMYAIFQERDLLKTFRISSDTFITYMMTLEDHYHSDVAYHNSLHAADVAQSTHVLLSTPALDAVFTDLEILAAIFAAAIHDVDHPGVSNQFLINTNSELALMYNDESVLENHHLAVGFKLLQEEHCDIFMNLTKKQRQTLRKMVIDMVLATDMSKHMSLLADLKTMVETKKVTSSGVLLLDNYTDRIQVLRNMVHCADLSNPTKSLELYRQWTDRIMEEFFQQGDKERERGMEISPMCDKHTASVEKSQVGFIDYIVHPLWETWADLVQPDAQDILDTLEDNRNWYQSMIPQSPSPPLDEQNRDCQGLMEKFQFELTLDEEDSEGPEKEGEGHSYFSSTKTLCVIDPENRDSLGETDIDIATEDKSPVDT
Procedure, shortened: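 Cell-based read-out of cAMP via a modified cyclic nucleotide-gated channel and membrane potential dye (535/590 nm) in HEK293 cells expressing PDE4 endogenously. Compounds tested up to 22.9 uM final; 100 uM RO 20-1724 reference.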

[9] = qHTS Assay for Lipid Storage Modulators (AID 1519; calls by dose curve); settings: Drosophila S3 cells, BODIPY lipid droplet/cell ratio, laser cytometry, cells loaded with oleic acid; for activity change, negative = inhibition: at 57.5 µM (top of the series)
Procedure, shortened: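 Cells seeded at 5,000 per well were treated with compounds over a concentration series and loaded with oleic acid (400 uM, as added). Lipid droplet fluorescence (488 nm excitation, 500-530 nm channel) was read by laser-scanning cytometry and normalized to 20 uM Triacsin C.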

[10] = biological target: Dual specificity protein kinase CLK4 (Homo sapiens) (UniProt Q9HAZ1); assay: qHTS Assay for Inhibitors of CDC-like Kinase 4 (Kinase-Glo Assay) (AID 1770); note: nearly all actives have a fitted effect of over 65% in size; note: potency is the fitted concentration of half-maximal effect
Dual specificity protein kinase CLK4 (Homo sapiens), sequence (Q9HAZ1 whole entry, looked up): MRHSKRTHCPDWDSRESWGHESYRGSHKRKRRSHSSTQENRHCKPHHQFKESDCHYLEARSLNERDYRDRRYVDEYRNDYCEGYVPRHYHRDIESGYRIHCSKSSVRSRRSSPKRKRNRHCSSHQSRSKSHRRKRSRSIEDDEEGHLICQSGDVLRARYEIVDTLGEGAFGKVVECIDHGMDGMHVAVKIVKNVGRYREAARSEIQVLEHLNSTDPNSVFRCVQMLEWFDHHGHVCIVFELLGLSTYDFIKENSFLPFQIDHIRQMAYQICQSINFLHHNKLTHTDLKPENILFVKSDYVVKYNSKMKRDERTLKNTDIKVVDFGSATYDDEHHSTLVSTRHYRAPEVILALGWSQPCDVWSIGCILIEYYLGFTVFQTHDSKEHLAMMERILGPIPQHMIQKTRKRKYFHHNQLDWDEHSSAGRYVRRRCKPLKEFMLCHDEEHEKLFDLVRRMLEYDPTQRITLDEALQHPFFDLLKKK
Procedure, shortened: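 Readout: Kinase-Glo luminescence from ATP left after a 4.5 h room-temperature reaction of 25 nM Clk4 with 100 uM RS peptide and 1 uM ATP (final). Buffer: 25 mM Tris pH 7.5, 10 mM MgCl2.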

[11] = biological target: Dual specificity protein kinase CLK4 (Homo sapiens) (UniProt Q9HAZ1); assay: qHTS Assay for Inhibitors of CDC-like Kinase 4 (ADP-FP Assay) (AID 1795); note: nearly all actives have a fitted effect of over 60% in size; note: potency is the fitted concentration of half-maximal effect
Procedure, shortened: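 FP readout: Orange Transcreener ADP2 tracer (4 nM) plus ADP antibody, read after 30 min at room temperature. Kinase step: 6.25 nM Clk4, 100 uM RS peptide, 1 uM ATP, pH 7.5, 1 h.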

[12] = biological target: Ubiquitin carboxyl-terminal hydrolase 1 (Homo sapiens) (UniProt O94782); assay: Inhibitors of USP1/UAF1: Pilot qHTS (AID 504865); note: nearly all actives have a fitted effect of over 35% in size; note: potency is the fitted concentration of half-maximal effect
Ubiquitin carboxyl-terminal hydrolase 1 (Homo sapiens), sequence (O94782 whole entry, looked up): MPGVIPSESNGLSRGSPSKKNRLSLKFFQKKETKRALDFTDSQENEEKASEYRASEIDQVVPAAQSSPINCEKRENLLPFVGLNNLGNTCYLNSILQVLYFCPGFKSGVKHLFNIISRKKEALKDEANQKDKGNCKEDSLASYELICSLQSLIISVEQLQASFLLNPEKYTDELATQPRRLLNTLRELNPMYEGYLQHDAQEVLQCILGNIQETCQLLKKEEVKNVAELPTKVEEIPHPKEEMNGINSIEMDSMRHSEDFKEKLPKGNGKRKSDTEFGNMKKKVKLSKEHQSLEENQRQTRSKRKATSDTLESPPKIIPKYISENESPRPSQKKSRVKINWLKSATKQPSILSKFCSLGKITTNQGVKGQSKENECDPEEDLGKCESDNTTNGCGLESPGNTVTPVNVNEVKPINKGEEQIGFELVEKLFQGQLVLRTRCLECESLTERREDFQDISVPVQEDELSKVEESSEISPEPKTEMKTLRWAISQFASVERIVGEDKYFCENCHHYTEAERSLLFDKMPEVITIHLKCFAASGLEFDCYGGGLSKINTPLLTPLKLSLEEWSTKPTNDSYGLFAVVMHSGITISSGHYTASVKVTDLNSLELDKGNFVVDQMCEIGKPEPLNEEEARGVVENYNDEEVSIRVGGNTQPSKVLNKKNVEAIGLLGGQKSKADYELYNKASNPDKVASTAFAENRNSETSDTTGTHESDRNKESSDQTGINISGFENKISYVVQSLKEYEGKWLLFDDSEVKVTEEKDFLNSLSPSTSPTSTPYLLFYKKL
Procedure, shortened: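 1nM USP1/UAF1 + cpd, 15 min RT; start w/ Ub-Rho 150nM final; kinetic FL 480/540 nm, 6 reads q60 s. Buffer 50mM HEPES pH 7.8, 0.5mM EDTA, 1mM TCEP, 0.01% Tween-20, 0.1 mg/ml BSA.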

[13] = biological target: Cytochrome P450 1A2 (Homo sapiens) (UniProt P05177); assay: p450-cyp1a2 (AID 410; calls by dose curve; note: potency is the fitted concentration of half-maximal effect)
Cytochrome P450 1A2 (Homo sapiens), sequence (P05177 whole entry, looked up): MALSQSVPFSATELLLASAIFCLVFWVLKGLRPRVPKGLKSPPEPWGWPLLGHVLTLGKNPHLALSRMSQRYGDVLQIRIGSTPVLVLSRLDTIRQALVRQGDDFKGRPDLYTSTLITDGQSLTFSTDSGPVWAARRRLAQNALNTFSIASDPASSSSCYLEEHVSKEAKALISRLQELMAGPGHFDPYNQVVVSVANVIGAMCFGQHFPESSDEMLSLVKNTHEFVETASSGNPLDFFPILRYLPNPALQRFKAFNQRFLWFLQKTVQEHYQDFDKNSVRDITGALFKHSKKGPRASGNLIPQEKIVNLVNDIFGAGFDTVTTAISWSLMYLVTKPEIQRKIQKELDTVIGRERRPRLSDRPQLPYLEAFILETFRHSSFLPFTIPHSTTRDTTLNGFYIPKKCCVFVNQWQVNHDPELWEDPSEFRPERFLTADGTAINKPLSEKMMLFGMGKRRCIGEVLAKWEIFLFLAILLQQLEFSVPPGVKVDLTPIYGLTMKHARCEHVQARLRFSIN
Procedure, shortened: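 Luminescent demethylation readout: Luciferin-ME (100uM, equal to Km) turned over by 20nM CYP1A2 for 60 min at room temperature after NADPH regeneration addition, following 10 min compound preincubation. Normalization used 57 uM furafylline as full inhibition.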

[14] = biological target: Cytochrome P450 3A4 (Homo sapiens) (UniProt P08684); assay: qHTS Assay for Activators of Cytochrome P450 3A4 (AID 885); note: nearly all actives have a fitted effect of over 65% in size
Cytochrome P450 3A4 (Homo sapiens), sequence (P08684 whole entry, looked up): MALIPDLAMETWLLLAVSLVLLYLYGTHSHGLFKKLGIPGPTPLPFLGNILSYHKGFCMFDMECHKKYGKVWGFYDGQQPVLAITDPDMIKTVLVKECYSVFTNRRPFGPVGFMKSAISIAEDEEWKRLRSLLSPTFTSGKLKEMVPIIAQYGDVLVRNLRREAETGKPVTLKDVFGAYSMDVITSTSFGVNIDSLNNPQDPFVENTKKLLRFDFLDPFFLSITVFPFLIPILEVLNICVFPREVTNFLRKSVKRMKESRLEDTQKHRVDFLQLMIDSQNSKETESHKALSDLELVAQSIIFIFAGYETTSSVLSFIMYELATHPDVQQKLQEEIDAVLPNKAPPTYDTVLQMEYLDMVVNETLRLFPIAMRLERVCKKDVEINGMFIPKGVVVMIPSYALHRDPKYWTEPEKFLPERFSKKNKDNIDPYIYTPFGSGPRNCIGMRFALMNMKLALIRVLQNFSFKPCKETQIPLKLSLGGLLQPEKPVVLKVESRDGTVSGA
Procedure, shortened: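 Luminescent readout of luciferin formed from 25 uM Luciferin-PPXE (KM level) by 20 nM CYP3A4 in 200 mM KPO4, with 60 min NADPH-driven reaction at room temperature after 10 min compound exposure. Ketoconazole (57 uM) defined 100% inhibition.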

[15] = biological target: Dual specificity protein kinase CLK4 (Homo sapiens) (UniProt Q9HAZ1); assay: qHTS Assay for Inhibitors of CDC-like Kinase 4 (ADP-Glo Assay) (AID 1771); note: nearly all actives have a fitted effect of over 70% in size; note: potency is the fitted concentration of half-maximal effect
Procedure, shortened: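 ADP production was read by ADP-Glo luminescence after residual ATP depletion, following 1 h room-temperature reaction of 25 nM Clk4, 1 uM ATP and 100 uM RS peptide with MgCl2, EGTA, DTT and Triton X-100.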

[16] = biological target: Cytochrome P450 3A4 (Homo sapiens) (UniProt P08684); assay: qHTS Assay for Inhibitors and Substrates of Cytochrome P450 3A4 (AID 884); note: potency is the fitted concentration of half-maximal effect; nearly all actives have a fitted effect of over 50% in size
Procedure, shortened: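 Luminescent readout of luciferin produced by CYP3A4 (20 nM) dealkylation of Luciferin-PPXE, 25 uM (its KM). NADPH-driven reaction ran 60 min at RT after 10 min compound preincubation; data scaled to 57 uM ketoconazole as 100% inhibition.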

[17] = biological target: Cytochrome P450 2C19 (Homo sapiens) (UniProt P33261); assay: qHTS Assay for Inhibitors and Substrates of Cytochrome P450 2C19 (AID 899); note: potency is the fitted concentration of half-maximal effect; nearly all actives have a fitted effect of over 60% in size
Cytochrome P450 2C19 (Homo sapiens), sequence (P33261 whole entry, looked up): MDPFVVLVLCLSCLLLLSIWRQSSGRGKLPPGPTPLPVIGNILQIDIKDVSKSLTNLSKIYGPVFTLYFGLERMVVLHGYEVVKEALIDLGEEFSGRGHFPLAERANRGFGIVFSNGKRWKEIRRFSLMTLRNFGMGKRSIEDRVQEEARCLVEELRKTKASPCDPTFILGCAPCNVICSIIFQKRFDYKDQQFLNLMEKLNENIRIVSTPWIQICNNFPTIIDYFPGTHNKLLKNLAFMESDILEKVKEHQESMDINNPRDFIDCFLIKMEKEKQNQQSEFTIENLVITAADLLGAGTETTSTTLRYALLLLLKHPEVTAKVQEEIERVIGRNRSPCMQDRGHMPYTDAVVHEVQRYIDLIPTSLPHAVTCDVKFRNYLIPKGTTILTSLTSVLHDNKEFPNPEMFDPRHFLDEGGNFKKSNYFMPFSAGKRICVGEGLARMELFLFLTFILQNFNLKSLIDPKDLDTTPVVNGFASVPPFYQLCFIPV
Procedure, shortened: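 5nM enzyme + 10uM Luciferin-H EGE (=KM), 50mM KPO4; cpd pin-transferred, 10 min 37C; NADPH regen, 60 min 37C; stopped w/ luciferin detection reagent, 20 min; luminescence. Normalized to 57uM ketoconazole (AC100).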

[18] = measured here: cell count channel max response
[19] = measured here: lipid channel max response

| SMILES | Potency [1] | activity change, negative = inhibition [2] | activity change, negative = inhibition [3] | activity, negative = inhibition [4] | Potency [5] | Potency [6] | Potency [7] | Potency [8] | activity change, negative = inhibition [9] | max response [9, 18] [%] | max response [9, 19] [%] | Potency [10] | Potency [11] | Potency [12] | Potency [13] | Potency [14] | Potency [15] | Potency [16] | Potency [17] |
| --- | --- | --- | --- | --- | --- | --- | --- | --- | --- | --- | --- | --- | --- | --- | --- | --- | --- | --- | --- |
| COc1ccc(-n2c(=O)c(-c3ccc(F)cc3)nc3cnc(N4CCNCC4)nc32)cc1 | > 11.4 µM (inactive) | -1.98% (inactive) | 27.8% (inactive) | 9.23% (inactive) | > 9.22 µM (inactive) | > 46 µM (inactive) | inactive | inactive | 0.369% (inactive) | 11.2 | 12.6 | inactive | inactive | inactive | – | – | – | – | – |
| COc1cccc(Nc2ncc3nc(C)c(=O)n(-c4ccccc4)c3n2)c1 | > 11.4 µM (inactive) | – | 11.1% (inactive) | -20.1% (inactive) | > 9.22 µM (inactive) | > 46 µM (inactive) | inactive | inactive | -6.79% (inactive) | -3.12 | -13.9 | – | 1.58 µM (active) | inactive | 5.01 µM (active) | inactive | 12.6 µM (active) | – | – |
| Cc1nc2cnc(N3CCN(C)CC3)nc2n(C[C@H]2CCCO2)c1=O | > 11.4 µM (inactive) | -19.6% (inactive) | -3.95% (inactive) | -13% (inactive) | > 9.22 µM (inactive) | > 46 µM (inactive) | inactive | – | 2.98% (inactive) | 2.4 | 4.31 | inactive | inactive | inactive | – | – | – | – | – |
| FC(F)(F)c1ccccc1-c1cncnc1NCCN1CCOCC1 | > 11.4 µM (inactive) | – | – | -11.6% (inactive) | > 46 µM (inactive) | > 46 µM (inactive) | inactive | inactive | -3.84% (inactive) | 15.3 | 13.3 | – | inactive | inactive | 2.51 µM (active) | inactive | inactive | 0.794 µM (active) | – |
| COc1ccccc1-c1nccc(NCc2ccccc2)n1 | > 11.4 µM (inactive) | -2.63% (inactive) | 1.11% (inactive) | 1.51% (inactive) | > 46 µM (inactive) | > 46 µM (inactive) | inactive | – | 1.38% (inactive) | 3.72 | 0.722 | inactive | – | 22.4 µM (active) | 2.51 µM (active) | inactive | inactive | – | 7.94 µM (active) |
| COc1ccccc1-c1ccc2ncnc(NCCN3CCOCC3)c2c1 | – | – | 5.89% (inactive) | -7.65% (inactive) | > 46 µM (inactive) | > 46 µM (inactive) | inactive | inactive | -9.29% (inactive) | -4.88 | -15.2 | 14.1 µM (active) | – | inactive | 15.8 µM (active) | inactive | 17.8 µM (active) | 7.94 µM (active) | – |
